Measured values reported in PubChem BioAssay.
Where “and” joins values, the source holds several entries; their conditions need not be identical. Identical values can stand only once. Results filed as inconclusive are left out. Calls of active or inactive are those of the source. Rule as the data show it, unless noted: active = nuclear beta-catenin stimulation mostly above about 4.2% (no sharp cut-off); inactive = mostly below about 10%.

Columns and labels:
[1] = stimulators of nuclear beta-catenin in C2C12, primary screen, imaging, WNT3A-conditioned medium, mouse C2C12, NPC library (AID 1117326); details: stronger effect = higher value; also: reference of the scale not given here
[2] = stimulators of insulin release from INS-1E, primary screen, cell-based, 5 mM glucose, NPC library (AID 1117329;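 active = compound raises insulin release from rat beta cells at 5 mM glucose, no numeric limit stated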; also: reference of the scale not given here); details: rat INS-1E insulin secretion, at 10 µM, stronger effect = higher value
[3] = growth inhibition of GSK3B-pretreated HCT116 cells – cell-based, CellTiter-Glo, 0.2 to 20 µM (AID 1117336;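 active = compounds lowering colon cancer cell viability after pretreatment blocking the GSK3B kinase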); details: HCT116 viability after GSK3B inhibitor, at 20 µM, stronger effect = higher value
[4] = inhibition of endothelial tube formation, primary screen, imaging, VEGF stimulated, CD31 staining, tube area, NPC library (AID 1117340;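 active = compound that reduces growth-factor-driven endothelial tube area in a mixed cell culture, no cutoff stated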); details: VEGF-stimulated ADSC/ECFC co-culture, at 10 µM, stronger effect = higher value
[5] = glucagon-like peptide 1 release enhancers, primary assay, NCI-H716 cell line, NPC library (AID 1117341;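 active = compound raises GLP1 secretion from the human gut endocrine cells, with no numeric limit stated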; also: reference of the scale not given here); details: NCI-H716 cells, at 10 µM, stronger effect = higher value
[6] = HCT116 colon cancer cell growth inhibition, primary screen, CellTiter-Glo luminescence, NPC library (AID 1117342;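 active = compounds that lower survival of HCT116 colon cancer cells in the luminescence readout, no numeric limit stated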); details: at 20 µM (top of the series)
[7] = CellTiter-Glo luminescent readout of SW480 viability loss, NPC library primary (AID 1117343;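 active = compounds that lower viability of the colon cancer cells in the luminescence readout, with no numeric limit stated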); details: CellTiter-Glo luminescence; at 20 µM (top of the series) unless noted
[8] = decreased DLD-1 cellular survival, CellTiter-Glo luminescent readout, NPC compound collection, primary HTS (AID 1117346;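 active = compounds that lower survival of DLD-1 colon cancer cells in the luminescence readout, no cutoff given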); details: DLD-1 viability, CellTiter-Glo luminescence; at 20 µM (top of the series)
[9] = growth inhibition of DIPG glioma cells, dose response, cell-based, SU-DIPG-XVII, MIPE5.0, CellTiter-Glo, qHTS (AID 1347060; cut-off not given, nearly all actives have AC50 up to about 26 µM;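 as to AC50: cells exposed to compound for 48 hours before viability readout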); details: SU-DIPG-XVII viability, CellTiter-Glo ATP luminescence
[10] = growth inhibition of DIPG glioma cells, dose response, cell-based, SU-DIPG-XIII, MIPE4.0, CellTiter-Glo, qHTS (AID 1347061; cut-off not given, nearly all actives have AC50 up to about 37 µM;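 also: cells exposed to compound for 48 hours before readout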); details: SU-DIPG-XIII viability, CellTiter-Glo ATP luminescence
[11] = growth inhibition of DIPG glioma cells, dose response, cell-based, JHH-DIPG-1, MIPE4.0, CellTiter-Glo, qHTS (AID 1347062; cut-off not given, nearly all actives have AC50 up to about 27 µM); details: JHH-DIPG-1 viability, CellTiter-Glo ATP luminescence
[12] = SU-DIPG-XXV glioma cell viability, MIPE5.0 library, qHTS (AID 1347068; cut-off not given, nearly all actives have IC50 up to about 30 µM;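 as to IC50: cells exposed to compound for 48 hours before viability readout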)
[13] = liver-stage malaria parasite growth inhibition, primary screen, cell-based, HepG2, luciferase luminescence, HepG2 viability (AID 624349; in the data active = parasite load remaining mostly below about 12%, no sharp cut-off; inactive = mostly above about 10%;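 also: 100% = mean of DMSO negative control wells on the same plate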); details: P. berghei liver stage in HepG2, luciferase luminescence, concentration not given here; parasite load remaining: stronger effect = lower value; viability: measured here: HepG2 viability without parasites
[14] = sensitizers of A549 cells to miR-34 induction, primary screen, imaging, A549 dox-inducible miR-34, nuclei and caspase counts (AID 1347080;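 active = compounds whose cell count with miR-34 switched on is under 0.7 times the count with it off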); details: A549 miR-34 inducible, Hoechst nuclei count, 48 h
[15] = survival rescue of mitochondrial mutant cells in low glucose, primary screen, MELAS cybrids, Rieske KO mouse fibroblasts, CellTiter-Glo (AID 1508586;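 active = mean z-score across replicates of 1.96 or higher in either the MELAS or the Rieske mutant cell line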;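 also: z relative to plate mean and SD of compound and empty wells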)
[16] = viability rescue of complex I mutant cybrids, primary screen, cell-based, galactose medium, ATP luminescence (AID 1645843;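 active = z-score of at least 1.8 in each of two replicates, scored against plate mean and spread of sample wells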;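 also: positive z means more ATP and so rescue of galactose-driven cybrid death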); details: complex I mutant cybrid cells, 72 h, stronger effect = higher value
[17] = tested on: Aerobactin synthetase IucA (Klebsiella pneumoniae); assay: IucA aerobactin synthetase inhibitors, biochemical, Tocris library, absorbance (AID 1345561; call rule not given here;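 also: 100% = enzyme without compound and 0% = no enzyme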); details: purified IucA enzyme assay, absorbance (OD) read-out; stronger effect = lower value;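 tested at 8 µM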
[18] = stronger effect = lower value, cell number ratio, induced over uninduced
[19] = measured here: relative caspase fold change +Dox/-Dox
[20] = measured here: total cells with miR-34 induction, stronger effect = lower value
[21] = measured here: total cells without miR-34 induction

C[C@H]1C[C@H]2[C@@H]3CCC4=CC(=O)C=C[C@]4(C)[C@H]3C(=O)C[C@]2(C)[C@@]1(O)C(=O)CO
1.2%: nuclear beta-catenin stimulation ([1]; stimulation, at 2 µM)
inactive: nuclear beta-catenin stimulation ([1]; at 10 µM) 0.1% | insulin secretion stimulation [2] 1.5% | viability decrease [3] 19% | tube area decrease [4] -11% | GLP1 secretion stimulation [5] 0.7% | inhibition of viability [6] -1.9% | viability decrease (inhibition) [7] 0.2% | viability decrease (inhibition) [8] 5.4% | outcome [9] | outcome [10] | outcome [11] | outcome [12]

Nc1ccn(C2CO[C@H](CO)O2)c(=O)n1 (stereo partly drawn)
0.3%: nuclear beta-catenin stimulation ([1]; stimulation, at 2 µM)
inactive: nuclear beta-catenin stimulation ([1]; at 10 µM) 1.3% | insulin secretion stimulation [2] 2% | viability decrease [3] -8.3% | tube area decrease [4] 7.2% | GLP1 secretion stimulation [5] 0.5% | inhibition of viability [6] 4.2% | viability decrease (inhibition) [7] -18.8% | viability decrease (inhibition) [8] 3.7% | outcome [9] | outcome [10] | outcome [11] | outcome [12]

COC(=O)C1=C(C)NC(C)=C(C(=O)OCCCN2CCC(c3ccccc3)(c3ccccc3)CC2)C1c1cccc([N+](=O)[O-])c1 (stereo not drawn)
-0.158: z-score ([15]; Rieske KO mouse fibroblast survival, CellTiter-Glo 72 h)
498 and 6520: cell count [14, 20]
active: viability decrease [3] 110% | tube area decrease [4] 109% | inhibition of viability [6] 112% | viability decrease (inhibition) [7] 134% | viability decrease (inhibition) [8] 101% | AC50 [9] 10.5 µM | IC50 [12] 7.42 µM
inactive: parasite load remaining [13] 29% | nuclear beta-catenin stimulation ([1]; at 10 µM) -0.8% | insulin secretion stimulation [2] -1.1% | GLP1 secretion stimulation [5] -3.2% | outcome [10] | outcome [11] | fold change [14, 18] 1.31 and 0.96 | z-score ([15]; MELAS cybrid survival, CellTiter-Glo 48 h, stronger effect = higher value) -1.1 | z-score [16] -2.25
380 and 6800: cell count [14, 21]
0.733 and 0.821: fold change [14, 19]
90.5%: viability [13]
9.4%: nuclear beta-catenin stimulation ([1]; stimulation, at 2 µM)

CN1CCC(Nc2ncc3ncnc(Nc4ccc(F)c(Cl)c4)c3n2)CC1
0.1%: nuclear beta-catenin stimulation ([1]; stimulation, at 2 µM)
inactive: nuclear beta-catenin stimulation ([1]; at 10 µM) 11.6% | insulin secretion stimulation [2] 5.85% | tube area decrease [4] -4.5% | GLP1 secretion stimulation [5] 6.3% | remaining activity [17] 123% | fold change [14, 18] 1.35 | z-score [16] -0.455
active: viability decrease [3] 57.4% | inhibition of viability [6] 73.7% | viability decrease (inhibition) [7] 97.8% | viability decrease (inhibition) [8] 78.2%
0.869: fold change [14, 19]
2330: cell count [14, 21]
3140: cell count [14, 20]

O=C1OC(OC(=O)c2cccnc2Nc2cccc(C(F)(F)F)c2)c2ccccc21 (stereo not drawn)
8060: cell count [14, 21]
active: tube area decrease [4] 72.7% | viability decrease (inhibition) [7] 115%
11%: nuclear beta-catenin stimulation ([1]; stimulation, at 2 µM)
7990: cell count [14, 20]
1.33: fold change [14, 19]
inactive: nuclear beta-catenin stimulation ([1]; at 10 µM) 21.1% | insulin secretion stimulation [2] 2.7% | viability decrease [3] 17.5% | GLP1 secretion stimulation [5] 1.3% | inhibition of viability [6] 10.2% | viability decrease (inhibition) [8] 31.2% | remaining activity [17] 120% | fold change [14, 18] 0.992 | z-score [16] -0.625
